Laboratory results as given in PubChem BioAssay (NCATS).
Records with an inconclusive call do not appear. Where a call stands in place of a potency, no number is given. Activity calls are given as the source filed them. Unless noted, calls follow the shape of the dose curve; as a rule, active = well fitted inhibition curve with a large enough effect; inconclusive = small, poorly fitted or top-dose-only effect; inactive = flat fitted curve, though single readings scatter.

Legend:
[1] = qHTS profiling for inhibitors of Plasmodium falciparum proliferation (AID 504749); also: nearly all actives have a fitted effect of over 60% in size; also: potency is read from the fitted curve at half-maximal effect; settings: P. falciparum in erythrocytes, SYBR Green DNA, 72 h
Summary of the method: (§1)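 In a 72 h erythrocytic culture (37 C, humidified, 5% CO2) at 2.5% hematocrit and 0.3% starting parasitemia, compounds were tested; SYBR Green I in detergent lysis buffer stained parasite DNA overnight.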

3D7 = assay: as above; settings: P. falciparum in erythrocytes, SYBR Green DNA, 72 h; series mostly up to 28.7 µM
Summary of the method: as §1

7G8 = assay: as above; settings: P. falciparum in erythrocytes, SYBR Green DNA, 72 h; series mostly up to 28.7 µM
Summary of the method: as §1

AA1029 = assay: as above; settings: P. falciparum in erythrocytes, SYBR Green DNA, 72 h; series mostly up to 28.7 µM
Summary of the method: as §1

AS120 = assay: as above; settings: P. falciparum in erythrocytes, SYBR Green DNA, 72 h; series mostly up to 28.7 µM
Summary of the method: as §1

ATS189 = assay: as above; settings: P. falciparum in erythrocytes, SYBR Green DNA, 72 h; series mostly up to 28.7 µM
Summary of the method: as §1

ATS95 = assay: as above; settings: P. falciparum in erythrocytes, SYBR Green DNA, 72 h; series mostly up to 28.7 µM
Summary of the method: as §1

C2A = assay: as above; settings: P. falciparum in erythrocytes, SYBR Green DNA, 72 h; series mostly up to 28.7 µM
Summary of the method: as §1

CP185 = assay: as above; settings: P. falciparum in erythrocytes, SYBR Green DNA, 72 h; series mostly up to 28.7 µM
Summary of the method: as §1

CP191 = assay: as above; settings: P. falciparum in erythrocytes, SYBR Green DNA, 72 h; series mostly up to 28.7 µM
Summary of the method: as §1

CP192 = assay: as above; settings: P. falciparum in erythrocytes, SYBR Green DNA, 72 h; series mostly up to 28.7 µM
Summary of the method: as §1

[2] = qHTS drug screen for cell cycle checkpoint inhibitors in PARPi-resistant BRCA-mutant ovarian cancer cell lines. (AID 1963452; calls by dose curve); settings: PEO1/OlaR viability, CellTiter-Glo luminescence, 96 h, stronger effect = lower value
Summary of the method: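 PEO1, PEO4 and PEO1/OlaR ovarian cancer cells, 600 per well, exposed 96 h at 37C to a dilution series. Viability read by CellTiter-Glo luminescence, normalized to DMSO and empty wells; activity summarized as Z-AUC.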

[3] = qHTS for identification of novel therapeutic agents for treatment of microphthalmiaassociated transcription factor (MiT) renal cell carcinoma (RCC) (AID 1963991); settings: CellTiter-Glo, 48 h, stronger effect = lower value
Summary of the method: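 Three TFE3-fusion RCC lines (UOK109, UOK124, UOK145), 500 cells/well in complete medium, were treated with MIPE 4.0 compounds for 48 hours at 37 C. Viability was by CellTiter-Glo luminescence, normalized to DMSO (100%) and empty wells (0%); curves fitted over 11 concentrations.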

[4] = at 28.7 µM (top of the series), parasite line A
[5] = at 28.7 µM (top of the series), parasite line B
[6] = measured here: PEO1 parental Z-AUC
[7] = TFE3-RCC UOK109 viability, measured here: UOK109 Z-AUC
[8] = TFE3-RCC viability, measured here: UOK124 Z-AUC
[9] = TFE3-RCC viability, measured here: UOK145 Z-AUC

N=c1nc(N2CCCCC2)cc(N)n1O
activity, negative = inhibition [1, 4]: 6.18% (inactive)
activity, negative = inhibition [1, 5]: 18.3% (inactive)
Potency (3D7): inactive
Potency (7G8): inactive
Potency (AA1029): inactive
Potency (AS120): inactive
Potency (ATS189): inactive
Potency (ATS95): inactive
Potency (C2A): inactive
Potency (CP185): inactive
Potency (CP191): inactive
Potency (CP192): inactive

CCOC(=O)C1=C[C@@]2(CC)CCCN3CCc4c(n1c1ccccc41)[C@H]32
Potency (CP192): 13.5 µM (active)

CCOC(=O)N1CCC(=C2c3ccc(Cl)cc3CCc3cccnc32)CC1
activity, negative = inhibition [1, 5]: -13.3% (inactive)
Potency ([1]; parasite line A): 12.6 µM (active)
Potency (7G8): 2.24 µM (active)
Potency (AS120): 1.78 µM (active)
Potency (ATS189): inactive
Potency (C2A): inactive

Cc1ccc(N(CC2=NCCN2)c2cccc(O)c2)cc1
Z-AUC [2]: 1.67 (inactive)
Z-AUC [2, 6]: 1.44
Z-AUC ([2]; measured here: PEO4 Z-AUC): 1.79
activity, negative = inhibition [1, 4]: -3.3% (inactive)
activity, negative = inhibition [1, 5]: -5.03% (inactive)
Potency (3D7): inactive
Potency (7G8): inactive
Potency (AA1029): inactive
Potency (AS120): inactive
Potency (ATS189): inactive
Potency (ATS95): inactive
Potency (C2A): inactive
Potency (CP185): inactive
Potency (CP191): inactive
Potency (CP192): inactive

Cc1ccccc1C(OCCN(C)C)c1ccccc1 (stereo unspecified)
activity, negative = inhibition [1, 4]: -3.11% (inactive)
activity, negative = inhibition [1, 5]: 5.42% (inactive)
Potency (3D7): inactive
Potency (ATS95): 8.91 µM (active)
Potency (CP191): inactive
Potency (CP192): inactive

Cc1cc2c(C(C)C)c(O)c(O)c(C=O)c2c(O)c1-c1c(C)cc2c(C(C)C)c(O)c(O)c(C=O)c2c1O
Z-AUC [2]: 1.05 (inactive)
Z-AUC [2, 6]: 0.604
Z-AUC ([2]; measured here: PEO4 Z-AUC): 0.413
Potency (7G8): 8.91 µM (active)
Potency (AS120): 8.91 µM (active)

Oc1ccc(C2CNCCc3c2cc(O)c(O)c3Cl)cc1 (stereo unspecified)
Z-AUC [2]: 1.23 (inactive)
Z-AUC [2, 6]: 1.1
Z-AUC ([2]; measured here: PEO4 Z-AUC): 1
Potency (3D7): inactive
Potency (AA1029): inactive
Potency (AS120): inactive
Potency (ATS189): inactive
Potency (ATS95): inactive
Potency (C2A): inactive
Potency (CP185): inactive
Potency (CP191): inactive
Potency (CP192): inactive

O=C(O)COCCN1CCN(C(c2ccccc2)c2ccc(Cl)cc2)CC1 (stereo unspecified)
z-score [3, 7]: 0.871
z-score [3, 8]: 0.439
z-score [3, 9]: 0.674

CCOC(=O)C1=C[C@]2(CC)CCCN3CCc4c(n1c1ccccc41)[C@@H]32
Potency (7G8): 5.01 µM (active)
Potency (AA1029): 10 µM (active)
Potency (AS120): 8.91 µM (active)
Potency (ATS95): 12.6 µM (active)

Nc1ccc(S(=O)(=O)Nc2ccnn2-c2ccccc2)cc1
z-score [3, 7]: 2.1
z-score [3, 8]: 0.571
z-score [3, 9]: 1.56
activity, negative = inhibition ([1]; at 12.8 µM (top of the series), parasite line A): -1.36% (inactive)
activity, negative = inhibition ([1]; at 12.8 µM (top of the series), parasite line B): 3.8% (inactive)
Potency (3D7): inactive
Potency (7G8): inactive
Potency (AA1029): inactive
Potency (AS120): inactive
Potency (ATS189): inactive
Potency (ATS95): inactive
Potency (C2A): inactive
Potency (CP185): inactive
Potency (CP191): inactive
Potency (CP192): inactive

CCCc1nc2c(C)cc(-c3nc4ccccc4n3C)cc2n1Cc1ccc(-c2ccccc2C(=O)O)cc1
Z-AUC [2]: 0.748 (inactive)
Z-AUC [2, 6]: 1.08
Z-AUC ([2]; measured here: PEO4 Z-AUC): 0.729
activity, negative = inhibition [1, 4]: -11.3% (inactive)
Potency ([1]; parasite line B): 1.78 µM (active)
Potency (3D7): 8.91 µM (active)
Potency (7G8): 0.316 µM (active)
Potency (AS120): 1.41 µM (active)
Potency (ATS189): 0.794 µM (active)
Potency (ATS95): 3.98 µM (active)
Potency (CP185): inactive

Cc1[nH]c(=O)c(C#N)cc1-c1ccc2nccn2c1
Z-AUC [2]: -0.546 (inactive)
Z-AUC [2, 6]: -0.575
Z-AUC ([2]; measured here: PEO4 Z-AUC): -0.131
activity, negative = inhibition [1, 4]: 5.44% (inactive)
activity, negative = inhibition [1, 5]: 15.3% (inactive)
Potency (3D7): inactive
Potency (7G8): inactive
Potency (AA1029): inactive
Potency (AS120): inactive
Potency (ATS189): inactive
Potency (ATS95): inactive
Potency (C2A): inactive
Potency (CP185): inactive
Potency (CP191): inactive
Potency (CP192): inactive

Cc1cn[nH]c1
Z-AUC [2]: 1.01 (inactive)
Z-AUC [2, 6]: 0.488
Z-AUC ([2]; measured here: PEO4 Z-AUC): 0.423
activity, negative = inhibition [1, 4]: 7.67% (inactive)
activity, negative = inhibition [1, 5]: 14.9% (inactive)
Potency (3D7): inactive
Potency (7G8): inactive
Potency (AA1029): inactive
Potency (AS120): inactive
Potency (ATS189): inactive
Potency (ATS95): inactive
Potency (C2A): inactive
Potency (CP185): inactive
Potency (CP191): inactive
Potency (CP192): inactive

CN1CCN(CCCN2c3ccccc3Sc3ccc(C(F)(F)F)cc32)CC1
Z-AUC [2]: 0.668 (inactive)
Z-AUC [2, 6]: 0.224
Z-AUC ([2]; measured here: PEO4 Z-AUC): 0.215
Potency ([1]; parasite line A): 2.24 µM (active)
Potency ([1]; parasite line B): 2 µM (active)
Potency (7G8): 7.94 µM (active)
Potency (AA1029): 3.16 µM (active)
Potency (AS120): 3.16 µM (active)
Potency (ATS189): 3.98 µM (active)
Potency (ATS95): 12.6 µM (active)
Potency (C2A): 7.94 µM (active)
Potency (CP191): 10 µM (active)

O=C1CCC(N2C(=O)c3ccccc3C2=O)C(=O)N1 (stereo unspecified)
Z-AUC [2]: 0.908 (inactive)
Z-AUC [2, 6]: 0.614
Z-AUC ([2]; measured here: PEO4 Z-AUC): 0.388
activity, negative = inhibition [1, 4]: 3.13% (inactive)
Potency (3D7): inactive
Potency (7G8): inactive
Potency (AA1029): inactive
Potency (AS120): inactive
Potency (ATS189): inactive
Potency (ATS95): inactive
Potency (C2A): inactive
Potency (CP185): inactive
Potency (CP191): inactive
Potency (CP192): inactive
